Measurements published in PubChem BioAssay (NCATS).
Inconclusive results are not listed. Activity calls are given as the source filed them. Calls come from the whole dose curve; as a rule, active = well fitted curve in the direction sought with a large enough effect; inconclusive = small, poorly fitted or top-dose-only effect, or another doubt; inactive = no such curve, though single readings can be large; an effect the other way counts as inactive or inconclusive.

Assays:
[1] = Cellular Toxicity (caspase-3) N2a (AID 665);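 note: compound exposure lasted 16 h at 37 °C before readout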
How it was run: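 Plated mouse neuroblastoma N2a cells received titrated compounds for 16 h in complete medium. Caspase activity was then detected with a peptide-aminoluciferin luminescent reagent.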

[2] = Cellular Toxicity (caspase-3) NIH 3T3 (AID 666);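 note: caspase signal read after 16 h compound exposure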
How it was run: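 Concentration-response qHTS in NIH 3T3 mouse fibroblasts scores caspase-3/7 activation as rising luminescence after 16 hr compound exposure. Signals are scaled between DMSO-only and 100 uM tamoxifen.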

[3] = Cellular Toxicity (caspase-3) Renal Proximal Tubule (AID 667); settings: Potency: caspase-3 activation;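 note: cells exposed to compound for 16 hours at 37 °C before detection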
How it was run: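 In qHTS format, rat primary proximal tubule cells seeded at 1000 per well are exposed to compounds for 16 hours at 37 °C. An increase in Caspase-Glo 3/7 luminescence indicates caspase activation.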

[4] = Cell Viability - LYMP2-001 (AID 921); note: series mostly up to about 92 µM; nearly all actives have a fitted effect of over 70% in size
How it was run: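 qHTS, 1536-well; lymphoblastoid cells, 24 hr compound, 37 C; ATP by CellTiter-Glo, 30 min RT; luminescence; Hill-fit AC50.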

[5] = MultiTox-Fluor Cytotoxicity Assay - LYMP1-001 - Dead Cells (AID 946)
How it was run: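 LYMP1-001 lymphoblastoid cells (2500/well) treated 16 h at 37 C. Dead-cell protease cleavage of bis-AAF-R110 read at Ex/Em 485/520. Normalized to DMSO and 15 uM tetraoctylammonium bromide; AC50 from Hill fits.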

[6] = MultiTox-Fluor Cytotoxicity Assay - LYMP1-001 - Live Cells (AID 947)
[7] = Cell Viability - LYMP1-002 - Assay at 16 hr (AID 948)
How it was run: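 Acute cytotoxicity is scored as a concentration-dependent fall in intracellular ATP in a human lymphoblastoid line (LYMP1-002) after 16 hr compound exposure at 37 C, measured by luciferase luminescence.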

[8] = MultiTox-Fluor Cytotoxicity Assay - LYMP1-003 - Dead Cells (AID 961); note: nearly all actives have a fitted effect of over 70% in size
How it was run: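 LYMP1-003 human lymphoblastoid cells (2500/well) exposed to compound 16 h at 37 C in complete medium; dead-cell protease read with bis-AAF-R110 fluorescence (Ex/Em 485/520) after 60 min at room temperature. Normalized to DMSO and 15 uM tetraoctylammonium bromide; AC50 from Hill fit.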

[9] = MultiTox-Fluor Cytotoxicity Assay - LYMP1-003 - Live Cells (AID 962);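 note: cytotoxic hits lower the live-cell protease signal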
How it was run: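 Cells plated at 2500 per well and incubated 5 hr; compounds added and incubated 16 hr at 37 C; MultiTox-Fluor reagent added for 60 min at room temperature; fluorescence of liberated AFC measured at 405/510 nm.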

[10] = Cell Viability - LYMP1-003 - Assay at 24 hr (AID 963)
How it was run: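 Acute toxicity in LYMP1-003 lymphoblastoid cells: 24 hr compound treatment at 37 C, ATP measured with CellTiter-Glo after 30 min at room temperature. AC50 derived by fitting the Hill equation to qHTS titrations.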

[11] = Cell Viability - LYMP1-003 - Assay at 40 hr (AID 964); note: series mostly up to about 92 µM; nearly all actives have a fitted effect of over 60% in size
How it was run: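 This qHTS cytotoxicity screen treats human lymphoblastoid cells (LYMP1-003) with compounds for 40 hr and quantifies cellular ATP via luciferase luminescence.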

[12] = Cell Viability - LYMP2-003 (AID 965);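 note: cells exposed to compounds for 24 h before reading; nearly all actives have a fitted effect of over 50% in size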
How it was run: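 Acute cytotoxicity is scored as a concentration-dependent drop in intracellular ATP, measured by luciferase luminescence in human lymphoblastoid cells treated for 24 hours at 37 C. AC50 values derive from Hill-equation modelling.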

[13] = Cell Viability - LYMP2-004 (AID 966); note: nearly all actives have a fitted effect of over 65% in size
How it was run: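 Acute toxicity is scored as a concentration-dependent drop in intracellular ATP, quantified by luciferase luminescence, in human lymphoblastoid cells exposed to compound for 24 hr. AC50 derives from Hill-equation modelling.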

[14] = Cell Viability - LYMP2-005 (AID 967); note: series mostly up to about 92 µM
How it was run: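 qHTS viability screen in LYMP2-005 cells: 24 h at 37 C with compound, ATP luminescence via CellTiter-Glo, AC50 from Hill curves.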

[15] = Cell Viability - LYMP2-009 (AID 968); note: series mostly up to about 92 µM; nearly all actives have a fitted effect of over 55% in size
[16] = Cell Viability - LYMP2-011 (AID 969); note: nearly all actives have a fitted effect of over 60% in size
How it was run: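 Acute toxicity is scored as a concentration-dependent drop in intracellular ATP of a human lymphoblastoid line after 24 hr treatment. Values are AC50s modeled with the Hill equation.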

[17] = Cell Viability - LYMP2-013 (AID 970); note: series mostly up to about 92 µM; nearly all actives have a fitted effect of over 55% in size
How it was run: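 Acute toxicity was measured in human lymphoblastoid cells (2500/well) exposed to compound titrations for 24 hr, with ATP luminescence (CellTiter-Glo) as read-out and AC50 fitted by Hill equation.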

[18] = Cell Viability - LYMP2-015 (AID 971); note: nearly all actives have a fitted effect of over 55% in size
How it was run: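 Acute toxicity was scored as a concentration-dependent drop in intracellular ATP in lymphoblastoid cells after 24 hr compound exposure in complete medium. Detection used CellTiter-Glo luciferase luminescence.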

[19] = Cell Viability - LYMP2-017 (AID 972);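 note: series mostly up to about 92 µM; cells exposed to compound for 24 hours at 37 °C; nearly all actives have a fitted effect of over 55% in size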
How it was run: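 Steps: plate 2500 lymphoblastoid cells per well; incubate 5 hr at 37 C; add compound across a concentration series and incubate 24 hr at 37 C; add CellTiter-Glo and read luminescence after 30 min at room temperature; fit Hill curves for AC50.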

[20] = Cell Viability - LYMP2-021 (AID 974)
How it was run: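 Concentration-response cytotoxicity in a human lymphoblastoid line: 24 hr treatment at 37 C in complete culture medium, tetraoctylammonium bromide as positive control, luminescent ATP quantitation as viability measure.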

[21] = Cell Viability - LYMP2-023 (AID 975)
How it was run: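 Concentration-dependent drop in intracellular ATP measures acute cytotoxicity in a human lymphoblastoid line treated for 24 hours in complete culture medium. AC50 values are taken from Hill-equation fits of qHTS data.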

[22] = Cell Viability - LYMP2-025 (AID 976); note: series mostly up to about 92 µM
How it was run: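 In qHTS format, LYMP2-025 lymphoblastoid cells in complete culture medium received compound for 24 hr; ATP-based CellTiter-Glo signal gave viability, with AC50 derived by Hill equation.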

Measured: Potency

CC(CCC(=O)O)(c1ccc(O)cc1)c1ccc(O)cc1
inactive: [1] | [2] | [3] | [4] | [5] | [6] | [7] | [8] | [9] | [10] | [11] | [12] | [13] | [14] | [15] | [16] | [17] | [18] | [19] | [20] | [21] | [22]
